Ba/F3 V617F tox – reduced viability of JAK2V617F-dependent Ba/F3 cells, primary screen, JAK2V617F inhibitor project, cell-based, Ba/F3 EpoR-JAK2V617F, luminescence | ATP luminescence | inhibition, % at 5.6 µM | hit rate 1.1% among 220,000;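 active means inhibition above the campaign mean plus 3 SD over all tested compounds, cut at about 24% in these data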;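 further: cytokine-independent growth of Ba/F3 cells driven by EpoR plus mutant JAK2; 0% = DMSO-treated cells and 100% = JAK inhibitor I control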
KLF5 inh – KLF5 expression inhibitors, primary screen, DLD-1 cells, luminescence | DLD-1 KLF5 promoter-luciferase reporter | inhibition, % at 5 µM | hit rate 0.23% among 290,000;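 active means inhibition above a per-plate limit of that plate's mean compound inhibition plus 3 SD, cut at about 60% in these data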;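 further: 0% = DMSO wells and 100% = LY294002 at 200 µM; higher means less KLF5 promoter-driven luciferase light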
IEC-6 tox – cytotoxicity in IEC-6 intestinal epithelial cells, primary screen, cytotoxicity control for KLF5 inhibitor project, cell-based, luminescence; IEC-6 cytotoxicity, luminescence viability; inhibition, % at 5 µM; hit rate 0.78% among 290,000;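 further: 0% = plate median of test compound wells and 100% = cytotoxic reference compound wells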
aSyn 5UTR inh – MLPCN primary screen, SNCA 5' untranslated region; AID 1813, 2009; alpha-synuclein 5'UTR reporter, inhibitor activity; hit rate 0.82% among 300,000; inhibition, % (tested at 7.5 µM); in the data active means inhibition above about 60%; inconclusive means no clear call, values can overlap the other calls;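 further: H4 neuroglioblastoma cells stably carrying SNCA 5'UTR luciferase fusion; 0% = DMSO wells and 100% = positive control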
APP 5UTR inh – inhibitors of APP translation via 5'UTR reporter, primary screen, APP 5'UTR luciferase, SH-SY5Y cells; SH-SY5Y APP 5'UTR-luciferase reporter, luminescence; inhibition, % at 2 µM; hit rate 0.82% among 190,000; AID 1285, 2008;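 active means inhibition above a set limit, derived from the sample mean plus 3 SD, cut at about 45% in these data; inconclusive means one replicate passes the limit while the other fails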
BaF3 parental – parental Ba/F3 cell viability inhibition, counter-screen for JAK2V617F inhibitor project, murine pro-B, CellTiter-Glo luminescence; CellTiter-Glo ATP luminescence; AID 1486, 2009; inhibition, % at 5.6 µM; hit rate 1.1% among 220,000;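 active means inhibition above a per-campaign cutoff, the mean inhibition of all tested compounds plus 3 SD, cut at about 27% in these data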;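 further: 0% = DMSO wells and 100% = JAK Inhibitor I control wells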
IEC-6 tox confirm – cytotoxic compounds in IEC-6 epithelial cells, confirmation, cytotoxicity control, cell-based, luminescence; shares compounds with IEC-6 tox; IEC-6 rat intestinal epithelial viability; hit rate 63% among 1,900; inhibition, % at 5 µM; AID 1907, 2009;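 further: 0% = vehicle and 100% = reference cytotoxic drug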
An asterisk follows results filed as active; u = inconclusive; x = no result given. Only some compounds are listed: those with a hit (about 2.2% of all), similar ones and a draw of the others. Unless noted, no stated cut-off is given here; in the data, active means inhibition above about 22%; inactive means the rest.

SMILES	Ba/F3 V617F tox	KLF5 inh	IEC-6 tox	aSyn 5UTR inh	APP 5UTR inh	BaF3 parental	IEC-6 tox confirm
O=C(COC(=O)C1=COCCO1)NC1CCCCC1	x	x	x	-11	x	x	x
COc1ccc(NC(=O)C2Cc3cccc(OC)c3O/C2=N\O)cc1 (centres undefined)	x	9	4	-4	x	x	x
COc1cc(C(=O)Nc2ccc3c(c2)nc(C)n3C)cc(OC)c1OC	x	20	30*	-92	x	x	19
COC(=O)C(Cc1ccccc1)NC(=O)CNC(=O)c1sc2ccccc2c1Cl (centres undefined)	x	-34	-6	-6	x	x	x
CCOc1ccc(C)cc1S(=O)(=O)n1cnc2ccccc21	x	56	51*	-9	x	x	29*
CCCCn1c(N)c(N(CC(C)C)C(=O)CC2CCCC2)c(=O)[nH]c1=O	x	x	x	5	x	x	x
COc1cc(OC)cc(N2C(=O)CC(N3CCC(C(=O)N4CCCCC4)CC3)C2=O)c1 (centres undefined)	x	-6	3	-41	x	x	x
N#C/C(=C\c1ccc2c(c1)OCCO2)C(=O)Nc1ccc(C(=O)O)cc1	x	-68	-5	-19	x	x	x
Cc1ccc(C(=O)Nc2ccccc2SCC2CSc3nc4ccccc4c(=O)n32)cc1 (centres undefined)	4	41	70*	7	3	6	45*
COC(=O)c1sccc1NC(=O)c1cc(-c2cccc(C)c2)nc2ccccc12	4	-24	2	11	-9	8	x
CSc1nccc(-c2nn(-c3ccc(C)cc3)ccc2=O)n1	75*	10	51*	37	21	76*	39*
N#Cc1c(NC(=O)c2ccccc2)sc2c1CCCCC2	-3	-163	2	-16	-198	2	x
CCn1cc(C(=O)NC2CCCc3c2cnn3-c2cccc(C)c2C)cn1 (centres undefined)	x	44	22*	-16	x	x	14
CCOc1ccc(C(C)=O)cc1COc1cccnc1[N+](=O)[O-]	x	31	28*	-45	x	x	24*
O=C(Nc1cc(Cl)ccc1-n1cncn1)c1cc(S(=O)(=O)N2CCOCC2)ccc1F	x	-8	26*	9	x	x	4
COc1cc2ncnc(NCc3ccccc3C)c2cc1OC	-3	23	25*	-1	-4	5	36*
OCCNc1ncnc2c1cnn2Cc1ccccc1	x	-27	-2	-3	x	x	x
O=C(NNC(=S)NC(=O)c1ccccc1[N+](=O)[O-])c1ccccc1[N+](=O)[O-]	4	-27	0	-4	-6	7	x
COC(=O)c1cc(C(=O)c2c(C)cc3ccccn23)cc([N+](=O)[O-])c1	x	3	44*	-41	x	x	48*
Cn1c(CNC(=O)c2ccccc2F)nnc1SCCOc1ccccc1	2	-20	-4	22	-4	10	x
Cc1ccc(-c2nnn(CC(=O)N(c3ccccc3)C(C(=O)NCC3CCCO3)c3cccs3)n2)o1 (centres undefined)	-3	-11	0	-42	12	-3	x
CCN1CCS/C1=C/C=C/C1=[N+](CC)CCS1	99*	-28	27*	-19	-14	81*	30*
COc1ccc(-c2nnc(SCC(=O)c3ccc(O)cc3O)o2)cc1	x	-58	-1	-37	x	x	x
CCS(=O)(=O)c1ncc(Cl)c(C(=O)Nc2ccc(S(=O)(=O)N3CCCC(C)C3)cc2)n1 (centres undefined)	x	55	101*	72*	x	x	4
O=C1c2cccc3cccc(c23)C(=O)N1CCc1ccccc1	1	10	9	-246	-100	6	x
SMILES	Ba/F3 V617F tox	KLF5 inh	IEC-6 tox	aSyn 5UTR inh	APP 5UTR inh	BaF3 parental	IEC-6 tox confirm
O=C(N/N=C(\Cc1ncc[nH]1)c1ccccc1)c1ccncc1	4	-40	-6	16	44	9	x
COCC(=O)N1CCCC(CNS(=O)(=O)c2ccc(OC)cc2)C1 (centres undefined)	2	-20	1	-12	-20	8	x
O=C(NCc1ccc2c(c1)OCO2)c1nc(S(=O)(=O)Cc2ccccc2)ncc1Cl	x	7	24*	36	x	x	15
CC(=O)N1CC2([N+](=O)[O-])CN(C(C)=O)CC([N+](=O)[O-])(C1)C2(C)C	-4	4	-6	23	-18	4	x
COC(=O)c1[nH]c2c(c1C)C(=O)CC(c1ccc(C)cc1)C2 (centres undefined)	1	-17	5	-4	14	4	x
O=C1CN(C(=O)c2cccc(Br)c2)c2ccccc2N1	x	4	38*	-85	x	x	10
C=CCn1c(O)c2ccc(C(=O)N=NC(=O)COc3ccccc3F)cc2c1O	x	x	x	-3	x	x	x
COc1cccc(/C=N/Nc2snc(SC)c2C#N)c1	1	17	44*	x	-30	3	37*
COc1ccc(NC(=O)/C(Cl)=C(/Cl)S(=O)(=O)Cc2ccccc2)cn1	73*	11	31*	-26	77*	31*	47*
Cc1cccc([C@@H]2[C@@H]3C(=O)N(Cc4ccccc4)C(=O)[C@@H]3[C@]3(C)C(=O)N(c4ccc(C(F)(F)F)cc4)C(=O)N23)c1	x	7	7	-41	x	x	x
COc1ccc(-n2nnnc2-c2ccccc2)cc1	80*	38	52*	19	89*	68*	50*
CC(C)C(CCNC1CCN(C)CC1)c1ccc(Cl)cc1 (centres undefined)	x	-48	36*	-35	x	x	57*
COc1ccc(/C=N/Nc2snc(SC)c2C#N)cc1OC	0	-21	41*	-146	-92	3	31*
Cc1nnc(N/N=C/c2c(Cl)cccc2Cl)n1N	-1	-3	102*	-2	4	0	-13
Cc1ccccc1OCC(=O)NNC(=O)Nc1ccc(Cl)cc1	1	-1	67*	-48	10	7	29*
C=CCOc1ccc(C(=O)Nc2ccccc2C(=O)NCc2cccnc2)cc1	x	47	39*	-52	x	x	26*
Cc1ccc(-c2nnn3c2nc(NCCc2ccc(S(N)(=O)=O)cc2)c2ccccc23)cc1	3	8	55*	-19	4	7	4
COc1cc(OC)cc(C(=O)NCC(=O)Nc2ccc(-c3ccccc3)cc2)c1	x	-14	30*	-195	x	x	9
O=c1[nH]n(Cc2ccccc2)c(=O)c2ccccc12	3	-6	31*	-68	-3	6	38*
Cc1[nH]n(-c2ccccc2)c(=O)c1/C=N/NC(=O)c1ccccc1F	x	-44	30*	29	x	x	16

From PubChem BioAssay
